From PubChem BioAssay (NCATS)
Values joined by “and” are separate entries in the source; they are usually repeats but may differ in a detail not shown here. Identical values can stand only once. Unmarked numbers belong to inactive results. Results filed as inconclusive are left out. Where a call stands in place of a potency, no number is given. Active and inactive are the calls of the source. Calls come from the whole dose curve; as a rule, active = well fitted curve in the direction sought with a large enough effect; inconclusive = small, poorly fitted or top-dose-only effect, or another doubt; inactive = no such curve, though single readings can be large; an effect the other way counts as inactive or inconclusive.

Assays:
[1] = Cellular Toxicity (caspase-3) HepG2 (AID 654);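 note: cells exposed to compound for 16 hours before reading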
Method in brief: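 HepG2 cells (1500/well) were treated 16 h at 37 °C in complete medium, then caspase 3/7 activity was read by Caspase-Glo luminescence. Data were normalized to DMSO and 100 uM tamoxifen; AC50 came from Hill-equation fits of qHTS concentration-response.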

[2] = Cellular Toxicity (caspase-3) Jurkat (AID 655); conditions: Jurkat caspase-3 activation, luminescence; caspase-3 activation: at 92.2 µM (top of the series), DMSO = 0%, tamoxifen = 100%;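 note: cells exposed to compound for 16 h at 37 °C before reading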; note: potency is the fitted concentration of half-maximal effect
Method in brief: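 Luminescent Caspase-Glo 3/7 read-out (20 min, room temperature) after 16 h compound treatment at 37 C of 5000 Jurkat cells per well. AC50 derived by Hill-equation fitting, scaled between DMSO basal and 100 uM tamoxifen stimulation.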

[3] = Cellular Toxicity (caspase-3) SHSY5Y (AID 657)
Method in brief: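 Luminescent Caspase-Glo 3/7 read-out, 1 hr room temperature, follows 16 hours of compound treatment of SH-SY5Y cells at 37 °C. Normalization: DMSO basal, 10 uM staurosporine as 100%; AC50 values from Hill-equation concentration-response fits.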

[4] = Cellular Toxicity (caspase-3) BJ (AID 658)
Method in brief: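 BJ human foreskin fibroblasts, 1000 cells/well, treated 16 hours at 37 °C in complete medium; caspase 3/7 activity by Caspase-Glo luminescence after 1 hr at room temperature. Normalized to DMSO and 10 uM staurosporine; AC50 from Hill fits.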

[5] = Cellular Toxicity (caspase-3) MRC-5 (AID 659)
Method in brief: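 MRC-5 human normal lung fibroblasts, 1500 cells/well, treated 16 h at 37 °C in complete medium. Caspase 3/7 measured by Caspase-Glo luminescence after 1 h at room temperature. Normalized to DMSO and 10 uM staurosporine; AC50 from Hill fit.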

[6] = Cellular Toxicity (caspase-3) Mesangial (AID 660)
Method in brief: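 Human renal glomerular mesangial cells, 1000/well, 5 h at 37 C before 16 h compound treatment. Caspase-Glo 3/7 luminescence after 20 min; normalized to DMSO and 100 uM tamoxifen, AC50 from Hill fit.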

[7] = Cellular Toxicity (caspase-3) SK-N-SH (AID 661)
Method in brief: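 Human SK-N-SH neuroblastoma cells, 1500/well, were exposed to compounds for 16 hours at 37 °C. Caspase-Glo 3/7 luminescence was normalized to DMSO (basal) and 10 uM staurosporine (100%), and AC50 came from a Hill fit.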

[8] = Cellular Toxicity (caspase-3) H-4-II-E (AID 663);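 note: cells exposed to compound for 16 hr before readout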
Method in brief: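 Rat hepatoma H-4-II-E cells (1500/well) plated 5 hr, then exposed to compound titrations for 16 hr at 37 °C. Caspase-Glo 3/7 luminescence read after 20 min at RT; data normalized to DMSO and 100 uM tamoxifen, AC50 from Hill fits.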

[9] = Cellular Toxicity (caspase-3) Hek293 (AID 664);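 note: cells exposed to compound for 16 h at 37 °C before readout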
Method in brief: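 HEK293 cells in complete medium treated 16 h at 37 °C, then Caspase-Glo 3/7 luminescence read after 20 min at room temperature. Normalized to DMSO and 100 uM tamoxifen; AC50 from Hill fit of concentration-response.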

[10] = Cellular Toxicity (caspase-3) N2a (AID 665);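 note: compound exposure lasted 16 h at 37 °C before readout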
Method in brief: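 Mouse N2a neuroblastoma cells, 1500 per well, treated 16 h at 37 °C in complete medium; caspase-3/7 activity by Caspase-Glo luminescence after 1 h. Normalized to DMSO and 10 uM staurosporine; AC50 from Hill fits.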

Row | SMILES | outcome [1] | caspase-3 activation [2] | outcome [3] | outcome [4] | outcome [5] | outcome [6] | outcome [7] | outcome [8] | outcome [9] | outcome [10] | Potency [2]
1 | O=C(O)CCC(=O)C(=O)O | inactive | 0.778% | inactive | inactive | inactive | inactive | inactive | inactive | inactive | inactive | –
2 | Nc1ccn([C@H]2CS[C@@H](CO)O2)c(=O)n1 | inactive | -0.771% | inactive | inactive | inactive | inactive | inactive | inactive | inactive | inactive | –
3 | O=CCCCC=O | – | – | inactive | – | – | inactive | – | – | inactive | inactive | 6.31 µM (active)
4 | CCCCC/C=C\C/C=C\CCCCCCCC(=O)O | inactive | 2.62% | inactive | inactive | inactive | inactive | inactive | inactive | inactive | inactive | –
5 | CCOc1ccc2c(c1)C(C)=CC(C)(C)N2 | inactive | 15.7% | inactive | inactive | inactive | inactive | inactive | inactive | inactive | inactive | –
6 | CC(C)=O | inactive | -1.17% | inactive | inactive | inactive | inactive | inactive | inactive | inactive | inactive | –
7 | Cc1ccccc1 | inactive | -1.43% and -0.873% | inactive | inactive | inactive | inactive | inactive | inactive | inactive | inactive | –
8 | CC(O)CO (stereo unspecified) | inactive | 1.29% and 0.367% | inactive | inactive | inactive | inactive | inactive | inactive | inactive | inactive | –
9 | CCOC(C)=O | inactive | -0.547% | inactive | inactive | inactive | inactive | inactive | inactive | inactive | inactive | –
10 | CC(C)(C)NC(=O)[C@@H]1C[C@@H]2CCCC[C@@H]2CN1C[C@@H](O)[C@H](Cc1ccccc1)NC(=O)[C@H](CC(N)=O)NC(=O)c1ccc2ccccc2n1 | – | 116% (active) | – | – | – | inactive | – | – | – | inactive | –
11 | O=S(=O)(O)O | inactive | 4.57% and 0.977% | inactive | inactive | inactive | inactive | inactive | inactive | inactive | inactive | –
12 | CC1=C(/C=C/C(C)=C/C=C/C(C)=C/CO)C(C)(C)CCC1 | inactive | – | inactive | inactive | inactive | inactive | inactive | inactive | – | inactive | –
13 | CCCCCCCC/C=C\CCCCCCCC(=O)O | inactive | 1.62% | inactive | inactive | inactive | inactive | inactive | inactive | inactive | inactive | –
14 | CC1=C2[C@@H]([C@H](C)CC[C@H]2/C=C(\C)C(=O)O)[C@H](O)C1 | inactive | 0.468% | inactive | inactive | inactive | inactive | inactive | inactive | inactive | inactive | –
15 | IC(I)I | inactive | -0.0373% | inactive | inactive | inactive | inactive | inactive | inactive | inactive | inactive | –
16 | CCCCCCCC(=O)O | inactive | -0.427% and 1.06% | inactive | inactive | inactive | inactive | inactive | inactive | inactive | inactive | –
